The values below come from PubChem BioAssay (EPA / NIEHS).

Each structure is given as a SMILES string. Activity calls are given as the source filed them. Rule for the calls: active = hit-call score of the fitted dose curve at least 0.9, where 1 is the maximum; inactive = score below 0.9.

A short description of experiment [1]: ATG_GLI_CIS: Attagene CIS-FACTORIAL HepG2 Assay for human Zinc Finger Protein GLI1 (AID 2282945). The conditions noted are these: HepG2, Attagene cis-factorial reporter mRNA, GLI element; actives raise or lower the signal. The procedure, abridged:
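Bidirectional curve fits relative to DMSO, using reporter mRNA levels from RT-PCR plus capillary electrophoresis. Cells were HepG2 transiently carrying cis-regulated reporter constructs, harvested 24 h after dosing.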

For experiment [2], the target named is Bile acid receptor (Homo sapiens) (UniProt Q96RI1). As to the kind of experiment: ATG_IR1_CIS: Attagene CIS-FACTORIAL HepG2 Assay for human Nuclear Receptor Subfamily 1 Group H Member 4 (NR1H4), IR1 submotif (AID 2282946). As to conditions: IR1 reporter transcription, actives raise or lower the signal. In a few lines: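 Cells (human HepG2) carry transiently transfected cis-promoter reporter transcription units. Compounds are incubated 24 h, total RNA is reverse-transcribed and amplified, and labelled fragments are resolved by capillary electrophoresis. Curves use DMSO as baseline.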

Experiment [3] in a line: ATG_GRE_CIS: Attagene CIS-FACTORIAL HepG2 Assay for human Glucocorticoid Response Elements (GRE) (AID 2282947). The conditions noted are these: HepG2 GRE cis-reporter, Attagene multiplex mRNA; actives raise or lower the signal. In a few lines:
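Assay uses human hepatoma HepG2 cells transfected with cis-promoter reporter units, exposed 24 h. mRNA from reporters detected by RT-PCR plus capillary electrophoresis; DMSO serves as negative control and baseline.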

The nature of experiment [4]: ATG_ISRE_CIS: Attagene CIS-FACTORIAL HepG2 Assay for human Interferon Regulatory Factor 1 (IRF1) binding to an Interferon-Stimulated Response Element (ISRE) (AID 2282948). As to conditions: HepG2 ISRE cis-reporter (Attagene), mRNA transcription readout; actives raise or lower the signal. The procedure, abridged: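 Transiently transfected HepG2 cells carrying cis-element reporter units, dosed 24 hours. Reporter mRNA quantified by RT-PCR, fluorescent primer extension, HpaI digestion and capillary electrophoresis. Bidirectional fitting relative to DMSO.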

The nature of experiment [5]: ATG_M_06_CIS: Attagene CIS-FACTORIAL HepG2 Assay for M06 Transcription Factor (Internal Marker) (AID 2282950). As to conditions: HepG2 Attagene CIS-FACTORIAL M06 internal marker reporter; actives raise or lower the signal. In a few lines: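 Internal background marker within multiplexed cis-reporter HepG2 system. Cells transiently transfected, dosed 24 h; reporter mRNA measured by RT-PCR, HpaI digestion and capillary electrophoresis. Bidirectional fit relative to DMSO.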

Experiment [6] addresses Hypoxia-inducible factor 1-alpha (Homo sapiens) (UniProt Q16665). As to the kind of experiment: ATG_HIF1a_CIS: Attagene CIS-FACTORIAL HepG2 Assay for human Hypoxia Inducible Factor 1 (HIF1A) (AID 2282951). As to conditions: HepG2 Attagene cis-factorial HIF1a reporter transcription; actives raise or lower the signal. The procedure, abridged: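 HepG2, transient cis-reporter library, 24 h dosing. RNA → RT (oligo dT) → PCR → 6-FAM primer extension → HpaI → CE. Bidirectional curve fit vs DMSO.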

Experiment [7] addresses Hepatocyte nuclear factor 6 (Homo sapiens) (UniProt Q9UBC0). Put plainly: ATG_HNF6_CIS: Attagene CIS-FACTORIAL HepG2 Assay for human Hepatocyte Nuclear Factor 6 (HNF6) (AID 2282952). As to conditions: HepG2 Attagene cis-factorial HNF6 reporter transcription; actives raise or lower the signal. The procedure, abridged:
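HepG2 cells transiently transfected with cis-element-driven multiplexed reporter units measuring endogenous transcription factor activity. After 24 h exposure, reporter mRNA quantified by RT-PCR, FAM-labelled fragments and capillary electrophoresis; bidirectional fitting versus DMSO.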

Experiment [8] in a line: ATG_MRE_CIS: Attagene CIS-FACTORIAL HepG2 Assay for human Metal Responsive Element (MRE) (AID 2282954). As to conditions: HepG2 MRE cis-reporter transcription, Attagene multiplex; actives raise or lower the signal. In a few lines: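 After a 24 h chemical exposure, transiently transfected HepG2 cells yield RNA whose reporter sequences are amplified, FAM-labelled and sized by capillary electrophoresis. Curves are fitted bidirectionally relative to DMSO.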

Experiment [9] in a line: ATG_PBREM_CIS: Attagene CIS-FACTORIAL HepG2 Assay for human Phenobarbital-responsive Enhancer Module (PBREM) (AID 2282955). The conditions noted are these: HepG2 PBREM cis-reporter, Attagene multiplexed transcription; actives raise or lower the signal. In a few lines: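 HepG2, transient MRTU transfection, 24 h dosing; RNA → oligo(dT) RT → PCR → 6-FAM extension → HpaI → CE. Bidirectional fit vs DMSO.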

Experiment [10] concerns the target Paired box protein Pax-6 (Homo sapiens) (UniProt P26367). Put plainly: ATG_Pax6_CIS: Attagene CIS-FACTORIAL HepG2 Assay for human Paired Box 6 (PAX6) (AID 2282956). As to conditions: HepG2 CIS-FACTORIAL PAX6 reporter transcription, RNA readout; actives raise or lower the signal. The procedure, abridged:
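HepG2 cells transiently transfected with cis-promoter-driven multiplexed reporter units sensing endogenous transcription factor activity; 24 h chemical exposure. Reporter mRNA quantified by RT-PCR, 6-FAM labelling, HpaI digestion and capillary electrophoresis; bidirectional fit versus DMSO baseline.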

A short description of experiment [11]: ATG_PXRE_CIS: Attagene CIS-FACTORIAL HepG2 Assay for human Pregnane X Receptor Element (PXRE) (AID 2282957). The conditions noted are these: HepG2 Attagene CIS-FACTORIAL PXRE reporter, mRNA; actives raise or lower the signal. In a few lines:
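HepG2 cells transiently transfected with cis-element-driven multiplexed reporter units; after 24 h chemical exposure, reporter mRNA measured by RT-PCR, 6-FAM labelling, HpaI digestion and capillary electrophoresis. Bidirectional fitting relative to DMSO.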

A short description of experiment [12]: ATG_PPRE_CIS: Attagene CIS-FACTORIAL HepG2 Assay for human Peroxisome Proliferator-activated Response Element (PPRE) (AID 2282958). As to conditions: HepG2 PPRE cis-element reporter, Attagene transcription factor profiling; actives raise or lower the signal. In a few lines:
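Transcript-level reporter induction in transfected HepG2 cells after 24 h chemical exposure, quantified by fluorescence from RT-PCR products separated by capillary electrophoresis.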

The nature of experiment [13]: ATG_RORE_CIS: Attagene CIS-FACTORIAL HepG2 Assay for human RAR-related Orphan Receptor Element (RORE) (AID 2282959). As to conditions: HepG2 Attagene cis-factorial RORE reporter, mRNA; actives raise or lower the signal. In a few lines:
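Multiplexed reporter assay measuring mRNA induction from a cis promoter element in transiently transfected HepG2 cells after 24 h treatment. Detection via RT-PCR and capillary electrophoresis fluorescence; DMSO serves as baseline.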

Experiment [14] is described as follows: ATG_Sox_CIS: Attagene CIS-FACTORIAL HepG2 Assay for human SRY-box transcription factor (SOX) (AID 2282960). As to conditions: HepG2 Attagene cis-factorial SOX reporter, mRNA; actives raise or lower the signal. The procedure, abridged: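 Cells were transfected with reporter constructs under cis-regulatory promoters, then exposed to chemicals for 24 h. Reporter transcripts were quantified by fluorescence after RT-PCR and capillary electrophoresis; activity was fitted in both directions against DMSO.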

Experiment [15] has as its target Transcription factor Sp1 (Homo sapiens) (UniProt P08047). Put plainly: ATG_Sp1_CIS: Attagene CIS-FACTORIAL HepG2 Assay for human Specificity Protein 1 (Sp1) (AID 2282961). The conditions noted are these: HepG2 Sp1 cis-reporter transcription, actives raise or lower the signal. The procedure, abridged:
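Measures mRNA induction of an Sp1-linked reporter in HepG2 cells 24 h post-dosing. Multiplexed reporters read by RT-PCR and capillary electrophoresis; DMSO serves as negative control and baseline.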

Experiment [16] can be described thus: ATG_SREBP_CIS: Attagene CIS-FACTORIAL HepG2 Assay for human Sterol Regulatory Element Binding (SREBP) (AID 2282962). The conditions noted are these: HepG2 Attagene cis-factorial SREBP reporter, mRNA; actives raise or lower the signal. In a few lines: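 HepG2 cells transiently transfected with multiplexed cis-promoter reporter units sensing endogenous transcription factors; reporter mRNA measured 24 h after dosing by RT-PCR, 6-FAM labeling, HpaI digestion and capillary electrophoresis. Bidirectional fit versus DMSO.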

The target of experiment [17] is Signal transducer and activator of transcription 3 (Homo sapiens) (UniProt P40763). Put plainly: ATG_STAT3_CIS: Attagene CIS-FACTORIAL HepG2 Assay for human Signal Transducer and Activator of Transcription 3 (STAT3) (AID 2282963). As to conditions: HepG2, Attagene cis-factorial STAT3 reporter transcription; actives raise or lower the signal. In a few lines: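 After a 24 h compound incubation, total RNA from MRTU-transfected HepG2 cells was converted to cDNA and reporter sequences PCR-amplified, labelled and profiled by capillary electrophoresis. Gain and loss of signal were referenced to DMSO.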

Experiment [18] in a line: ATG_TA_CIS: Attagene CIS-FACTORIAL HepG2 Assay for human TA Basal Promoter (AID 2282964). The conditions noted are these: HepG2 Attagene CIS-factorial TA basal promoter reporter; actives raise or lower the signal. In a few lines:
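HepG2 cells transiently transfected with multiple reporter units under cis promoter elements, reporting endogenous transcription factor activity; this endpoint tracks the TA basal promoter as background control. Reporter mRNA after 24 h dosing measured by RT-PCR/capillary electrophoresis; bidirectional fits versus DMSO.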

The nature of experiment [19]: ATG_M_32_CIS: Attagene CIS-FACTORIAL HepG2 Assay for M32 Transcription Factor (Internal Marker) (AID 2282949).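 Note: background control marker of the multiplexed CIS panel rather than a real target.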 The conditions noted are these: HepG2 Attagene cis-factorial M32 reporter, mRNA; actives raise or lower the signal. In a few lines: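 Internal background marker read-out: RT-PCR/capillary electrophoresis fluorescence of reporter transcripts from transiently transfected HepG2 cells after 24 h chemical exposure. Activity fitted bidirectionally relative to DMSO negative control.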

Experiment [20] has as its target Heat shock factor protein 1 (Homo sapiens) (UniProt Q00613). As to the kind of experiment: ATG_HSE_CIS: Attagene CIS-FACTORIAL HepG2 Assay for human Heat Shock Transcription Factor 1 (HSE) (AID 2282953). As to conditions: HepG2 HSE cis-reporter, Attagene RNA transcription; actives raise or lower the signal. In a few lines: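 HepG2 cells transfected with cis-promoter reporter units sensing endogenous transcription factor activity; reporter mRNA quantified 24 h post-dose by RT-PCR and capillary electrophoresis of 6-FAM-labelled products. Bidirectional fitting against DMSO.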

Chain of Paired box protein Pax-6 (Homo sapiens) (P26367 whole entry, looked up): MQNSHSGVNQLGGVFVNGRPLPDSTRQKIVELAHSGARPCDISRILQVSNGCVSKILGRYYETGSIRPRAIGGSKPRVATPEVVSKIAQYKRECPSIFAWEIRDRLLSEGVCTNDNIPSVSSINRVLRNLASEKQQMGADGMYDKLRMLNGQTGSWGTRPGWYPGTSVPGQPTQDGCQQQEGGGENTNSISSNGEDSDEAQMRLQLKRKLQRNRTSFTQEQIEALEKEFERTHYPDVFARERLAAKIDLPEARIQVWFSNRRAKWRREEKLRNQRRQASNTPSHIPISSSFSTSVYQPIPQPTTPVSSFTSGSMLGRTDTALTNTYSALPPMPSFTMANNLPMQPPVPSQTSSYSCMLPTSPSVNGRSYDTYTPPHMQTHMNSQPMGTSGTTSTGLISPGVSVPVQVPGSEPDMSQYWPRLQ
Chain of Hypoxia-inducible factor 1-alpha (Homo sapiens) (Q16665 whole entry, looked up): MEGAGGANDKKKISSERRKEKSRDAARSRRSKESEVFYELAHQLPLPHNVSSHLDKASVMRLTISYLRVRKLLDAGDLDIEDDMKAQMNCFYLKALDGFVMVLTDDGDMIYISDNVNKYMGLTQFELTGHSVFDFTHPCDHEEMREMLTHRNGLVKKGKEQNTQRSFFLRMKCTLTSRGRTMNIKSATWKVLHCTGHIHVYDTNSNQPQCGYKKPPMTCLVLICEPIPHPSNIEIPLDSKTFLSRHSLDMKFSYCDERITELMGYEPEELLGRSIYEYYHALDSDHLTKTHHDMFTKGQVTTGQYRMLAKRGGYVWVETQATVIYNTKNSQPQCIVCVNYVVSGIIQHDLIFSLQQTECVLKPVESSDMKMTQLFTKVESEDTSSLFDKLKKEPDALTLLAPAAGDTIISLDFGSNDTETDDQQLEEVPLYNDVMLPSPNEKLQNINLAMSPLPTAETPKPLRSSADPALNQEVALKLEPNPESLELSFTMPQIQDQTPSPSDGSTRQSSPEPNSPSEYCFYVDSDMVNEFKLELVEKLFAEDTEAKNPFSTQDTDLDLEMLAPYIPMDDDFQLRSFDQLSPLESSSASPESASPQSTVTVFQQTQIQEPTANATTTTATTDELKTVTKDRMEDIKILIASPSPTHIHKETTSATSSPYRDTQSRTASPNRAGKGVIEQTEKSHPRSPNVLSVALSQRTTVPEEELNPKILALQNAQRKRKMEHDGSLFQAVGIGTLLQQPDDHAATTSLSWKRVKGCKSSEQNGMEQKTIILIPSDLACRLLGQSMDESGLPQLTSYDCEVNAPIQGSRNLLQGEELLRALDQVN
Chain of Transcription factor Sp1 (Homo sapiens) (P08047 whole entry, looked up): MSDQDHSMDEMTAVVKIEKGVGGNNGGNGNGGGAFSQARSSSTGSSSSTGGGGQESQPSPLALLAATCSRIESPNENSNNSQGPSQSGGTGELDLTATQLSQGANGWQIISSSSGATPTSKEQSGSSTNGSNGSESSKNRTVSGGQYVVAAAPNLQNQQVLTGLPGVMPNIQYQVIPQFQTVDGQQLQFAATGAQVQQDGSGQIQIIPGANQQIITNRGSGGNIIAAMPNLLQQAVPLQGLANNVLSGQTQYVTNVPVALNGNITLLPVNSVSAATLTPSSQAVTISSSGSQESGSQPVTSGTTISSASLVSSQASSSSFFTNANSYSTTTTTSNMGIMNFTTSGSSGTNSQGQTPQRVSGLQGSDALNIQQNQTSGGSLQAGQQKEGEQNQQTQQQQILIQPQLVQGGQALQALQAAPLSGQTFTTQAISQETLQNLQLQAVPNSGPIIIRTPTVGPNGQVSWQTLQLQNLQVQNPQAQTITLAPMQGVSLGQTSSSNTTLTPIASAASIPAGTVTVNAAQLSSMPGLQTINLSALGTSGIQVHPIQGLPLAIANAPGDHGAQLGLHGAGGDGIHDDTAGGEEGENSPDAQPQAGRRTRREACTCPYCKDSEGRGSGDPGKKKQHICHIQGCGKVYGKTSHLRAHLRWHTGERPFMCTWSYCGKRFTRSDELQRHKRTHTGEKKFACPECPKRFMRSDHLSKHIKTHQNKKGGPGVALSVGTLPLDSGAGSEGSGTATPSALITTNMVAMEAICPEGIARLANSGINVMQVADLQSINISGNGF
Chain of Hepatocyte nuclear factor 6 (Homo sapiens) (Q9UBC0 whole entry, looked up, the tested form may be a part): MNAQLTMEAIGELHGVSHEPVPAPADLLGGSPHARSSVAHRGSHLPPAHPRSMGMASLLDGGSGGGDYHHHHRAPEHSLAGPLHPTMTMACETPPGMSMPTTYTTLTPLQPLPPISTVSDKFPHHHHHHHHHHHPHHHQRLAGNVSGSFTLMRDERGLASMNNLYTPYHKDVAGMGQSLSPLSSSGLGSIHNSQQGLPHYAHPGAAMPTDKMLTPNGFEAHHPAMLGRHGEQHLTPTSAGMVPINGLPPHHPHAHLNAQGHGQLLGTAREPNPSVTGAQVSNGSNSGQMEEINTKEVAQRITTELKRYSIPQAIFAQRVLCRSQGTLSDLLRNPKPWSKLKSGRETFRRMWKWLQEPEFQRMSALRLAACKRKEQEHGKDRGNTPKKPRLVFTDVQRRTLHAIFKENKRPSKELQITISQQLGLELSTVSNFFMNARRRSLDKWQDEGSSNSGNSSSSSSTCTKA
Chain of Signal transducer and activator of transcription 3 (Homo sapiens) (P40763 whole entry, looked up): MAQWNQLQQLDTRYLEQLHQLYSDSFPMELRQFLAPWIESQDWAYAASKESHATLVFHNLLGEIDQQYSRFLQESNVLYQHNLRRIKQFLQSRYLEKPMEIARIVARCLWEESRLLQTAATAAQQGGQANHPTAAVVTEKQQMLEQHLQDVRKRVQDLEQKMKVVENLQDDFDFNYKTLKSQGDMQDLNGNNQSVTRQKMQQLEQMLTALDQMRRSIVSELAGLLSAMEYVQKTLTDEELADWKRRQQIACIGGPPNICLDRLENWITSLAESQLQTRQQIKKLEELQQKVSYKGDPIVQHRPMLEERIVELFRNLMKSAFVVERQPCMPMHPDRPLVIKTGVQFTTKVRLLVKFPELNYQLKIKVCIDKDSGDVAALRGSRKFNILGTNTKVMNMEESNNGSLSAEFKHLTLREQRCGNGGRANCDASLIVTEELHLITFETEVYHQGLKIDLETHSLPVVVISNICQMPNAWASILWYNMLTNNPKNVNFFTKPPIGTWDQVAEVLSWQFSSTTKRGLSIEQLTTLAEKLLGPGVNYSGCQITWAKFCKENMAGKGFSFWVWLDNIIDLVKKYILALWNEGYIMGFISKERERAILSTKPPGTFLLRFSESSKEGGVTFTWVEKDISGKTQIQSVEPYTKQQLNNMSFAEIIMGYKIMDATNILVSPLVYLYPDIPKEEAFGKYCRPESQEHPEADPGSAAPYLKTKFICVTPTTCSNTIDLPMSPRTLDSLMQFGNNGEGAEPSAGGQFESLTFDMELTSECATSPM
Chain of Bile acid receptor (Homo sapiens) (Q96RI1 whole entry, looked up, the tested form may be a part): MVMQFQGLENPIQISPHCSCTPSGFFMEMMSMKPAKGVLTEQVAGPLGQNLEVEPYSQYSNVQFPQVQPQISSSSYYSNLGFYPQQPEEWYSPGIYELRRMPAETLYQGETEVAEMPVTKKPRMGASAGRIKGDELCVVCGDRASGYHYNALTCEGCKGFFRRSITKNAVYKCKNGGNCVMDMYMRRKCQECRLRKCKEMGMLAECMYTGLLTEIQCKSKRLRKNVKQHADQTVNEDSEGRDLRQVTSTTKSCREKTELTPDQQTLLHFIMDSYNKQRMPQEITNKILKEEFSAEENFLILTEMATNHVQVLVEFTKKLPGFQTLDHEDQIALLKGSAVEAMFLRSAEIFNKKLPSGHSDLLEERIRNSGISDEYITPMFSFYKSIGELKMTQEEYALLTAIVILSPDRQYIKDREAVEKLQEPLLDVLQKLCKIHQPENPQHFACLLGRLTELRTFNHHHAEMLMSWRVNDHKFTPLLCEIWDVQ
Chain of Heat shock factor protein 1 (Homo sapiens) (Q00613 whole entry, looked up): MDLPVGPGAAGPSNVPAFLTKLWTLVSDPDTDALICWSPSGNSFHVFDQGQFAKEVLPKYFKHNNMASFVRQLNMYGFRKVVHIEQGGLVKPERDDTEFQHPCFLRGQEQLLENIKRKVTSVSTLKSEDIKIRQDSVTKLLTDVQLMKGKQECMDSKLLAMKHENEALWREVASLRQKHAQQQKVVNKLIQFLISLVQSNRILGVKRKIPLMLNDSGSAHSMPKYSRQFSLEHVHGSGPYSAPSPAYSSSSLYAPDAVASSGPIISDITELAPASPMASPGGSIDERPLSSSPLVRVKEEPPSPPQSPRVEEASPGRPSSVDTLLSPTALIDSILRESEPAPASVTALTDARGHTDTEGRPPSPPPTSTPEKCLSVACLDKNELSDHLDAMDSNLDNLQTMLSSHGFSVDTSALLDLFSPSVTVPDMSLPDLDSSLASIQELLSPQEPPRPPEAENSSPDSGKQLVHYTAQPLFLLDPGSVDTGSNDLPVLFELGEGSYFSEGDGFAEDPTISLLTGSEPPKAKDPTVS

Usually AC50 stands for the concentration at which the activity in the assay is half-maximal. As for `O=C(O)CCCCC(=O)O`, the molecule was called inactive in experiment [1], in experiment [2], in experiment [3], in experiment [4], in [5] and in experiment [6]. Further, the molecule was classed as inactive in experiment [7], in experiment [8], in experiment [9], in experiment [10], in experiment [12] and in [13]. Moreover, the call in experiment [14], in [15], in experiment [16], in [17] and in [18] was inactive. Besides, in experiment [11], the AC50 is 55 µM (active).

Consider `Cc1ccccc1Cl`, for which the outcome in [1], in experiment [2], in experiment [3], in [4], in experiment [19] and in experiment [5] was inactive. Also, the call in experiment [6], in [7], in [20], in [8], in [9] and in experiment [10] was inactive. The molecule was classed as inactive in [11], in [12], in experiment [15], in [16], in experiment [17] and in experiment [18].

With `COc1cc(S(=O)(=O)O)c(C)cc1N=Nc1c(O)ccc2cc(S(=O)(=O)O)ccc12`, the outcome in experiment [1], in experiment [2], in experiment [3], in [4], in experiment [19] and in [5] was inactive. Also, the outcome in [7], in [20], in [8], in experiment [9], in experiment [10] and in experiment [11] was inactive. In addition, the molecule was called inactive in [12], in experiment [14], in experiment [15], in experiment [16], in experiment [17] and in [18]. For the same molecule, the AC50 in [6] is 5.78 µM (active).

Consider `COc1cc(/C=C/C(=O)CC(=O)/C=C/c2ccc(O)c(OC)c2)ccc1O`, for which the AC50 is 53.9 µM (active) in [1]; 51 µM (active) in experiment [2]; 33.4 µM (active) in [4]; 47.4 µM (active) in experiment [7]; 52.6 µM (active) in [8]; 46.6 µM (active) in [10]. For the same molecule, the results for the AC50 in experiment [11], in experiment [15] and in experiment [16] were 60.4 µM (active), 44.5 µM (active) and 56.8 µM (active), respectively. The molecule was classed as inactive in experiment [3], in experiment [5], in [6], in [9], in [12] and in experiment [17]. Besides, in [18], the molecule was classed as inactive.
